The structures appear in SMILES notation. Values without a mark were called inactive. The rule behind the calls is not given here.

The target in the assay is Pantothenate synthetase (Mycobacterium tuberculosis (strain ATCC 25618 / H37Rv)) (UniProt P9WIL5). In words: Recombinant Mtb pantothenate synthetase (PanC) inhibitors, coupled enzyme, confirmatory (AID 375).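 Note: 0% = full reaction with vehicle and 100% = no enzyme background.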 As to conditions: coupled enzyme assay; at 10 µM, stronger effect = higher value.
Pantothenate synthetase (Mycobacterium tuberculosis (strain ATCC 25618 / H37Rv)), sequence (P9WIL5 whole entry, looked up): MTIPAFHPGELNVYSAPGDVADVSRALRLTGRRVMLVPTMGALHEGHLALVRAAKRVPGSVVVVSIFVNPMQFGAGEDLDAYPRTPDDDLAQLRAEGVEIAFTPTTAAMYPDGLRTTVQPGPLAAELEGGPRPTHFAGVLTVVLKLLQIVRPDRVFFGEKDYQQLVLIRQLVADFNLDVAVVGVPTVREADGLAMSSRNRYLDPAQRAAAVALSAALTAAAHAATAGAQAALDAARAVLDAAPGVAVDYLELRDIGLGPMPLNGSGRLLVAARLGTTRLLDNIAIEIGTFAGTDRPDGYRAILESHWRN
Usually inhibition stands for the percentage by which the read-out fell short of the control. Take `N#CC1=C(SCC(=O)c2cc3ccccc3oc2=O)NC(=O)C(C#N)C12CCCC2` (stereo not given): the inhibition was 0%.
Under `O=C(Nc1ccccc1N1CCOCC1)c1ccc2ccccc2n1` stands 0%; under `COC1CCCCC1Nc1cccc(SC)c1` (stereo not given), 0%.
Under `COc1ccc(OC)c(NC(=O)C2CCN(c3cc(-c4ccccc4)nc4ncnn34)CC2)c1` stands 2%; under `O=C(O)c1cc(-c2ccccc2Cl)n[nH]1`, 2%.
Under `CCc1ccc(NS(=O)(=O)c2cccs2)cc1` stands 0%.
With `COCCNC(=O)C(c1ccc(C)o1)N(Cc1ccc(OC)cc1)C(=O)Cn1nnc2ccccc21` (stereo not given), the inhibition was 1%.
The same measure for `COc1ccc(-c2nc(SC)n(S(=O)(=O)c3ccccc3)n2)cc1`: 0%.
In the case of `Cc1ncoc1C(=O)Nc1ccccc1C(N)=O`, the inhibition was 0%.
Under `CCOC(=O)N1CCN(C(=O)CN(C2CCCCC2)S(=O)(=O)c2ccc(F)cc2)CC1` stands 0%; under `CC(C)(C)n1nc2c(c1NC(=O)COc1ccc(Cl)cc1)CSC2`, 0%; under `CC(C)CC(c1nnnn1C1CCCC1)N1CCN(c2ccccc2F)CC1` (stereo not given), 0%.
For the molecule `CC(=O)OCC(=O)[C@@]1(O)CC[C@H]2[C@@H]3CCC4=CC(=O)C=C[C@]4(C)[C@H]3[C@@H](O)C[C@@]21C`, the inhibition is 0%.
As for `C=CCn1c(C)cc(C(=O)CSc2nc3ccccc3o2)c1C`, the inhibition is 9%.
The same measure for `O=C(O)c1ccc(COc2ccc(Cl)cc2)o1`: 0%; for `COCCCC/C(=N\OCCN)c1ccc(C(F)(F)F)cc1`: 0%.
Consider `COC(=O)C1=C(C)Nc2nnnn2C1c1cccs1` (stereo not given), for which the inhibition is 8%.
For `CCCCN(c1ccccc1)S(=O)(=O)c1ccc2c(c1)CCN2C(=O)CCC(=O)O`, the inhibition was 0%.
Under `O=C(CNC(=O)c1cccs1)NCCN1CCN(c2ccccc2F)CC1` stands 0%; under `COC(=O)c1cccc(Nc2cc(C)nc(-c3ccccc3O)n2)c1`, 1%; under `CN(C)CCC=C1c2ccccc2CCc2ccccc21`, 0%.
Under `CC1=C(C(=O)OC(C)C)C(c2ccccn2)n2ncnc2N1` (stereo not given) stands 0%; under `CCOC(=O)N1CCN(c2cc(=O)n(-c3cccc(Br)c3)c(=O)[nH]2)CC1`, 0%; under `O=C1NC(Nc2ccccn2)(C(F)(F)F)C(=O)N1c1ccc(F)cc1` (stereo not given), 0%.
Under `N#Cc1nc(-c2ccco2)oc1NCc1ccco1` stands 11%.
As to `O=c1cc(COn2nnc3ccc(C(F)(F)F)cc32)nc2sccn12`, the inhibition was 0%.
The same measure for `O=C1C(Cl)=C(N2CCCCC2)C(=O)N1c1ccccc1Cl`: 7%; for `CN1C(=O)C(CC(=O)N2CCN(C(c3ccccc3)c3ccccc3)CC2)N(C)C1=O` (stereo not given): 0%.
Under `COc1cccc(C2C(C(=O)c3ccc(C)o3)=C(O)C(=O)N2CCCN(C)C)c1` (stereo not given) stands 0%.
Under `Cc1nnc(SCc2nc3ccccc3s2)n1-c1ccccc1` stands 3%.
In the case of `Cc1ccc2nc(NC(=O)C3CCN(S(=O)(=O)c4cccc5nsnc45)CC3)sc2c1`, the inhibition is 4%.
Regarding `Cc1ccc(S(=O)(=O)N2CCCC(C(=O)NC3=NCCS3)C2)cc1` (stereo not given), the inhibition is 12%.
Under `COC(=O)c1ccc(NC2(C#N)C(=O)Nc3ccccc32)cc1` (stereo not given) stands 0%.
The same measure for `CCOC(=O)Nc1ccc(NS(=O)(=O)c2ccc(C)cc2)cc1`: 0%; for `COCCN(Cc1cc2cc3c(cc2n2nnnc12)OCO3)C(=O)c1ccccc1F`: 2%; for `Cc1cc2oc(=O)cc(CN3CCCCC3)c2cc1C(C)C`: 0%.
Consider `[O-][n+]1c2c(nn1-c1ccccc1Cl)-c1nonc1CC2`, for which the inhibition was 4%.
The same measure for `CN(C)CCCN1C(=O)c2oc3ccc(Cl)cc3c(=O)c2C1c1cccnc1` (stereo not given): 0%; for `CCn1c(CCNC(=O)c2ccc(OC)c(OC)c2)nc2ccccc21`: 3%.
The same measure for `COCC(=O)N(Cc1cc2cc(OC)ccc2[nH]c1=O)c1ccccc1`: 0%.

(Values after PubChem BioAssay.)
